Only some compounds are listed: those with a hit (about 2% of all), similar ones and a draw of the others.
NPR2 activator: human GC-B receptor activators, primary screen, HEK293 GC-B cells, cGMP TR-FRET, EC30 CNP | 0% at EC30 CNP, 100% saturating CNP | Atrial natriuretic peptide receptor 2 (Homo sapiens), P20594 | activation, % at 10 µM | actives 0.11% (n = 370,000);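 active = activation at 10 µM reaching about 35% in either raw or pattern-adjusted values, limit read from the data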
ADAM17 inh: ADAM17 inhibitors, primary screen, biochemical, QFRET; actives 0.83% (n = 370,000); Disintegrin and metalloproteinase domain-containing protein 17 (Homo sapiens), P78536; AID 720648, 2013; recombinant ADAM17, EDANS/DABCYL FRET peptide cleavage; inhibition, % at 6.95 µM;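 active = inhibition above the mean of compounds lying between control limits plus 3 SD, set per campaign, cut at about 8.5% in these data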
ADAM10 inh: human ADAM10 inhibitors, primary screen, biochemical, QFRET, HTS. inhibition, % at 7 µM. AID 720582, 2013. recombinant ADAM10, EDANS/DABCYL FRET peptide cleavage, 3 h. actives 0.62% (n = 370,000). Disintegrin and metalloproteinase domain-containing protein 10 (Homo sapiens), O14672;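 active = inhibition above a per-campaign cutoff equal to the mean of compounds falling between control-based bounds plus 3 SD, cut at about 20% in these data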
GC-A act: GC-A stimulated cGMP production enhancers – HEK293 GC-A cells, cGMP TR-FRET, EC30 ANP, primary screen; actives 0.14% (n = 370,000); activation, % at 10 µM; Atrial natriuretic peptide receptor 1 (Homo sapiens), P16066; 0% at EC30 ANP, 100% saturating ANP; in the data active = activation above about 40%
FAS TE block: FAS thioesterase domain inhibitors, primary screen, biochemical, fluorescence intensity, uHTS; Fatty acid synthase (Homo sapiens), P49327; recombinant FAS-TE, OMFH fluorogenic substrate, fluorescence endpoint; inhibition, % at 15 µM; actives 0.67% (n = 360,000);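 active = compounds whose normalised, plate-corrected inhibition of enzyme fluorescence in the single-dose primary screen is 50% or more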
Numbers stand for hits; n = inactive; x = not tested or not shown.

SMILES | NPR2 activator | ADAM17 inh | ADAM10 inh | GC-A act | FAS TE block
COc1ccc(CC(/C=C/c2ccc(F)cc2)c2ccccc2)cc1 (centres undefined) | n | n | n | n | x
CC(=O)OCCCNc1cc(Sc2ccc(C)cc2)c2nonc2c1[N+](=O)[O-] | n | n | n | n | n
CC(=NNC(=O)CSc1nnc(-c2ccccc2)n1-c1ccccc1)c1cccc([N+](=O)[O-])c1 | n | n | n | n | x
O=C(CSc1nnc(-c2ccncc2)n1-c1ccccc1)Nc1ccc2c(c1)OCCO2 | n | n | n | n | x
Cc1cc(N2CCN(Cc3ccc4c(c3)OCO4)CC2)n2nc(C)nc2n1 | n | n | n | n | x
N=c1c(S(=O)(=O)c2ccc(Cl)cc2)cc2c(=O)n3ccccc3nc2n1C1CCCCC1 | n | n | n | n | 65
Cc1nc(N2CCN(C(=O)c3ccco3)CC2)c(C#N)c2c1CCCC2 | n | n | n | n | n
O=C(Nc1ccc(S(=O)(=O)N2CCOCC2)cc1)c1cc(-c2cc(Cl)ccc2O)n[nH]1 | n | n | 27 | n | n
CCOC(=O)CC[C@@H]1CC[C@]2(CCCN(C(=O)c3ccno3)C2)O1 | n | n | n | n | x
CC(C)C(=O)N1CCC2(CC1)Oc1ccc(Cl)cc1C(=O)C21CC(c2ccccc2)=NO1 (centres undefined) | n | n | n | n | 56.6
Cc1ccc(-c2cc(NC(=O)Cc3c(C)[nH]c4ccccc34)ccc2Nc2cccnc2)cc1 | n | n | n | n | x
Cc1ccc2c(c1)C(CS(=O)(=O)NCCc1ccccc1)NC2 (centres undefined) | n | n | n | n | x
Cc1ccc(S(=O)(=O)NCC(=O)N2CCN(c3ccccn3)CC2)s1 | n | n | n | n | x
CCOC(=O)[C@@]12CN(C(=O)OC(C)(C)C)CC=C1N(Cc1ccc(OC)cc1)C(=O)[C@H]2CC(=O)N1CCN(C(=O)C2CC2)CC1 | n | n | n | n | x
CCN(CC)c1ccc(NC(=O)COC(=O)C2CCN(c3ccc(C(F)(F)F)cn3)CC2)cc1 | n | n | n | n | n
C[C@H](O)Cc1cn(-c2cc3cc(C#Cc4ccsc4)ccc3oc2=O)nn1 | n | n | n | 47 | n
CCC(C)Nc1nc2c(c(=O)n(C)c(=O)n2C)n1Cc1ccc(Cl)cc1 (centres undefined) | 48 | n | n | 42 | n
CCOC(=O)CS(=O)(=O)c1nc(-c2ccccc2)cc(C(F)(F)F)n1 | n | n | n | 54 | n
CCOc1ccc(C(C)=O)cc1COC(=O)c1cc([N+](=O)[O-])ccc1N1CCOCC1 | n | n | n | n | n
CCCCCCCCN1C(=O)[C@@H](CC(=O)NCCCOCCCC)C[C@@]2(C(=O)OC)C1=C[C@H](COCc1ccccc1)O[C@@H]2C | n | n | n | n | x
CC(C)(C)OC(=O)NCc1ccc(CNC(=O)c2nc[nH]c2C(=O)NCc2ccc(CNC(=O)OC(C)(C)C)cc2)cc1 | n | 12.0 | n | n | n
CC(=O)c1csc(-c2cccc(-c3nc4ccc(Cl)cn4c3NC3CCCCC3)c2)c1 | 56.2 | n | n | 51.3 | n
CCCc1nn(C)c2c(=O)[nH]c(-c3cc(S(=O)(=O)N(CCO)CCO)ccc3OCC)nc12 | 56 | n | n | 50 | n
CC(=O)Nc1ccc(S(=O)(=O)N2CCN(c3cc4c(cc3[N+](=O)[O-])n(C)c(=O)n4C)CC2)cc1 | n | n | n | n | n
COc1ccc(-n2c(SCC(=O)Nc3cc(C)on3)nc3c([nH]c4ccccc43)c2=O)cc1 | n | n | n | 77 | n
SMILES | NPR2 activator | ADAM17 inh | ADAM10 inh | GC-A act | FAS TE block
COC(=O)[C@H](C(C)C)N(Cc1cn(CC2CCCCC2)nn1)S(=O)(=O)c1ccc(F)cc1Br | n | n | n | n | x
COc1ccc(-c2cc(C(=O)Nc3ccccc3O)c3ccccc3n2)cc1OC | n | n | n | n | n
CCCNC(=O)c1ccc(N2CCC3(CC2)CC(c2cccc(Br)c2)=NO3)c(NC(=O)c2ccc(Br)cc2)c1 | n | n | n | n | n
O=C1/C(=C\c2cccc([N+](=O)[O-])c2O)SC(=S)N1Cc1ccccc1 | n | n | n | n | n
CCCC1=C(C(=O)OCC)C(/C=C/c2ccccc2)n2ncnc2N1 (centres undefined) | n | x | x | 44.8 | n
CC(=O)c1sc(C(C)(C)C)cc1NC(=O)c1ccccc1C(=O)O | n | n | n | 47 | n
COc1ccc(NC(=O)Nc2ccccc2C(=O)N2CCCC2)cc1OC | n | n | n | n | x
CCOc1ccc(S(=O)(=O)N(CCO)CCO)cc1-c1nc2c(C(C)(C)C)nn(C)c2c(=O)[nH]1 | 63 | n | n | 58 | n
COc1ccc(-c2cc(=O)oc3cc(OCC(=O)N4CCOCC4)ccc23)cc1 | n | n | n | n | n
COc1cccc(C2CC3(CC(C)(C)NC(=S)N3)Oc3cc(O)ccc32)c1 (centres undefined) | n | n | n | 56 | n
Cc1cc(C(C#N)c2ccc(Cl)cc2)c(Cl)cc1NC(=O)c1cc(I)cc(I)c1O (centres undefined) | n | n | n | n | 57
Cc1ccc(-n2c(SCC(=O)Nc3cc(C)on3)nc3c([nH]c4ccccc43)c2=O)cc1 | n | n | n | 79 | n
CNC(=S)NNC(=O)c1sccc1OCc1ccc(Cl)cc1Cl | n | n | n | n | n
O=C(CSc1nnc(-c2ccccc2F)o1)OCc1ccccc1 | n | n | n | 61 | n
Cc1ccc(C)c(NC(=O)[C@@H]2CCCN2S(=O)(=O)c2cccc3cccnc23)c1 | n | n | n | n | x
Cc1ccccc1NC(=O)COC(=O)c1ccc(CSc2ccc(Cl)cc2)cc1 | n | n | n | n | n
O=C(Cc1ccccc1)NNC(=O)Nc1cccc(Cl)c1 | n | n | n | n | n
COc1nc(OC)nc(N2CCC(C(=O)N(C)Cc3ccccc3F)CC2)n1 | n | n | n | n | x
CCOC(=O)[C@@]12CN(C(=O)OC(C)(C)C)CC=C1N(Cc1ccc(OC)cc1)C(=O)[C@H]2CC(=O)N1CCOCC1 | n | n | n | n | x
COc1ccc2c(c1)c(CC(=O)Nc1cc(C)ccc1C)c(C)n2C(=O)c1ccc(Cl)cc1 | n | n | n | n | n
Cc1ccc(C(=O)CCS(=O)(=O)c2ccc(F)cc2)cc1 | n | n | n | 52 | n
CN(C1CCCCC1)S(=O)(=O)c1ccc(NC(=O)c2ccc(Br)o2)cc1 | n | n | 20 | n | n
COC(=O)c1cc2c(c3c4cc(C#N)ccc4n(S(=O)(=O)c4ccc(C)cc4)c13)C(=O)N(C)C2 | n | n | n | n | x
Cc1ccc(Nc2c(-c3ccccc3O)nc3cnccn23)cc1 | n | n | n | 48 | n
COc1ccc(-c2nc3cnccn3c2Nc2ccc3c(c2)OCO3)cc1 | 47 | n | n | 52 | n

Assay outcomes (PubChem BioAssay)
